This is part of a sample that, as a whole, favours compounds with a hit. Of some 83,000 tested, about 20% had one in any assay.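 Step 1: grow cells in 96-well plates. Step 2: add test compound at a single concentration. Step 3: incubate 48 h. Step 4: record percent growth.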 Calls of active or inactive are those of the source.
Test system: OVCAR-3 ovarian
Test: NCI-60 one-dose screen, 48 h (100 = growth as untreated, 0 = no growth, -100 = all killed)
Details: 10 µM unless noted
Procedure: Growth inhibition of the OVCAR-3 human tumor cell line is measured as a screen for anti-cancer activity. Cells are grown in 96 well plates and exposed to the test compound for 48 hours. Compounds are tested at a single concentration, which is 10^-5 M for most compounds. The reported endpoint is percent growth (GI% or GIPRCNT), where numbers from 0 - 100% represent growth inhibition, and numbers from -100% - 0 represent cell death. For example, a value of 40 represents 60% growth inhibition. A value of 0 means no net growth occurred over the course of the experiment. A value of -40 indicates 40% of cells at the beginning of the experiment died by the end of the experiment. A value of -100 means all cells are dead at the end of the experiment.
NCI-60 Human Tumor Cell Lines Screen was performed using the standard one-dose NCI protocol, which is described in more detail at https://dtp.cancer.gov/discovery_development/nci-60/default.htm.
Compounds with GIPRCNT values below 10 were considered active. Activity score was based on GIPRCNT using the following formula: […]
Score is 0 for GIPRCNT values of 100 or above, 50 for GIPRCNT values of 0, and 100 for GIPRCNT values of -100.

Structure (SMILES) | growth
Cc1ccc(Cl)cc1NC(=O)c1sc2nc3c(cc2c1N)C(=O)CCC3 | 22.1% (inactive)
COc1ccc2c(c1)c(/C(O)=C1\COC(=O)C1=O)cn2Cc1ccc(F)cc1 | 107% (inactive)
CCOC(=O)C(Cc1ccc(OC)cc1)C(=O)OCC | 2.41% (active)
O=P(O)(O)OCC1OC(n2cnc3c(NCc4ccco4)ncnc32)C(O)C1O (stereo not given) | -72% (active)
O=C(CI)NC(=O)NC(=O)NCc1ccccc1 | -55.9% (active)
CCOc1c(OC)cc2c(c1O)C(=O)N[C@@H]1[C@@H](O)[C@@H](O)[C@H](O)C[C@@H]21 | 102% (inactive)
O=C(CN1CCN(c2cc3c(cc2F)c(=O)c(C(=O)O)cn3C2CC2)CC1)N/N=C/c1ccco1 | 107% (inactive)
C[n+]1ccc(CCc2c[nH]c3ccccc23)cc1 | 107% (inactive)
CCN(CC)CCCN1C(=O)c2c(c(C)c3c(oc4ccc(O)cc43)c2C)C1=O | 55.7% (inactive)
Cc1[nH]c(C2CC(c3ccc(C(F)(F)F)c(F)c3)=NN2c2ccccc2)c(C)c1C(=O)NCC(F)(F)F (stereo not given) | 98.2% (inactive)
O=C1c2ccccc2C(=O)c2c1cc1c(c2[N+](=O)[O-])OCO1 | -20.9% (active)
CN(Cc1ccccc1)c1nc(Cl)c(C2CC(c3ccccc3)=NN2c2ccccc2)s1 (stereo not given) | 105% (inactive)
Cc1ccc(-c2nc3nc(-c4ccccc4)nc(N4CCCN(S(C)(=O)=O)CC4)c3o2)cc1 | 83.4% (inactive)
O=C(Nc1ccc(Cl)cc1)Oc1c(Cl)c(Cl)c(Cl)c(Cl)c1Cl | 98.8% (inactive)
CN1CCN(Cc2ccc(NC(=O)c3cncc(C#Cc4cnc(N)c5ncccc45)c3)cc2C(F)(F)F)CC1 | 15.3% (inactive)
CCOC(=O)c1c(C)nc2ccccc2c1/C=C/c1cccs1 | 82.7% (inactive)
CN(CCC(=O)c1ccccc1)CCC(=O)c1ccccc1 | 113% (inactive)
O=C(O)c1ccc(-c2ccc(/C=N/Nc3nc(Nc4ccccc4)nc(N4CCCCC4)n3)o2)cc1 | 64.8% (inactive)
Cn1cc(-c2csc(-c3c[nH]c4ccc(F)cc34)n2)c2ccnc(Cl)c21 | 73.4% (inactive)
O=c1nc(-c2ccccc2)c2cc(-c3ccc(C(F)(F)F)nc3)ccc2[nH]1 | 96% (inactive)

Structure (SMILES) | growth
CN1CCN(CCOc2ccc(-c3cnc4c(-c5cccc(F)c5F)cnn4c3)cc2)CC1 | -52.6% (active)
Nc1nc(NC(=O)Nc2ccc(C(=O)O)cc2)nn1-c1ccc(S(N)(=O)=O)cc1 | 95.7% (inactive)
CC1(C)OB(O)c2cc(-c3nc4ccc5[nH]ncc5c4c4c3CCCC4)ccc21 | 94.6% (inactive)
C=C1CC[C@@H]2[C@](C)(COC(C)=O)[C@H](OC(C)=O)CC[C@@]2(C)[C@@H]1CC(Nc1ccc(S(=O)(=O)NC(C)=O)cc1)C1=CCOC1=O (stereo not given in full) | -87.7% (active)
O=C(/C=C/c1ccc(Cl)cc1)c1cccc(OCCCOc2cccc(C(=O)/C=C/c3ccc(Cl)cc3)c2)c1 | 95.4% (inactive)
CC1(C)C(N)=Nc2cc(OCCCN3Cc4ccccc4C3)c(OCC3CC3)cc21 | 80.6% (inactive)
CNC(C)[C@H]1CCC2C3CC=C4C(=O)[C@@H](NC(=O)C=C(C)C)CC[C@]4(C)C3CC[C@@]21C (stereo not given in full) | -14% (active)
CN1CCN(C(=O)C(C)(C)c2ccc(C(=O)Nc3cn4cc(-c5ccncc5)ccc4n3)cc2)CC1 | -37.4% (active)
Cc1ccc(/C=C/C(=O)Nc2ncc(Cc3ccc(F)cc3)s2)o1 | 36.9% (inactive)
C=C1C(=O)O[C@H]2[C@H]1CC/C(COC(=O)NCc1ccc(Cn3c(=O)sn(-c4ccc(C#N)cc4)c3=O)cc1)=C\CC[C@@]1(C)O[C@@H]21 | -39.5% (active)
CN(C)c1ccc(-c2nc(-c3ccccc3)c(-c3ccccc3)[nH]2)cc1 | 114% (inactive)
c1ccc(CCNc2c3ccccc3nc3ccccc23)cc1 | 71% (inactive)
COC(=O)N1CC(Oc2ccccn2)C2CC1c1ccccc1O2 (stereo not given) | 110% (inactive)
NC(=O)c1cnc(Nc2cccc(N)c2)nc1NCCCNC(=O)C1CCC1 | 82.6% (inactive)
O=C(Nc1ccccc1N1CCCC1=O)c1oc2ccc(F)cc2c1-c1cnn(-c2ccccc2)c1 | 72.4% [50 µM] (inactive)
O=c1c2c3c(sc2n2c(-c4cc(-c5ccccc5)no4)nnc2n1Cc1ccccc1)CCCC3 | 78.7% (inactive)
CC1(C)NCCC[C@]2(C)[C@H]3CC[C@H]4[C@H]5[C@H](C(=O)/C=C/c6cccnc6)CCC[C@]5(CO)CC[C@@]4(C)[C@]3(C)CC[C@@H]12 | 60.1% (inactive)
C[C@H](C(=O)N(CCc1ccc(Cl)c(Cl)c1)Cc1cncs1)[C@@H]1CC[C@H](C[C@H](C)n2cc(CN3CCC(c4ccc(Cl)cc4)CC3)nn2)O1 | 105% (inactive)
CCN1CCN(CC(=O)Nc2ccc(-c3cn4c(n3)sc3cc(Oc5ccnc(C(=O)NC)c5)ccc34)cc2)CC1 | 88.8% (inactive)
COc1cc(Cl)c(C)cc1NC(=O)c1cc2ccccc2cc1O | 6.37% (active)
